An excerpt weighted towards active compounds, which were near 3.7% of everything screened.
GALK inhibitor = inhibitors of human galactokinase (GALK). P51570. recombinant GALK, Kinase-Glo ATP luminescence, 1 h. Potency, µM (highest dose often 57.5 µM), for the others: top-dose activity, negative = inhibition, actives largely listed as inhibitors. 44,000 tested, under 10 active. AID 1347072;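 note: plate controls were full GALK reaction for no effect and reaction lacking GALK for full effect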
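Luminescent ATP-depletion readout (Kinase-Glo Plus) after 1 h room-temperature incubation of human GALK (5 nM) with galactose 100 µM and ATP 35 µM, pH 8.0 HEPES/Mg2+ buffer; compounds tested in qHTS format.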
NTMT1 inhibitor = blocks human N-terminal methyltransferase 1 activity; Q9BV86; NTMT1 MTase-Glo SAH luminescence, purified enzyme; Potency, µM (titrated, usually from 114 µM), inactives show at the highest dose activity change, negative = inhibition, most hits filed as inhibitors; 59,000 compounds, 2.5% hits;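 note: potency is the fitted concentration of half-maximal effect; plate controls were DMSO vehicle for no effect and no enzyme for full effect; nearly all actives have a fitted effect of over 65% in size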
Target sequence (Q9BV86 whole entry, looked up): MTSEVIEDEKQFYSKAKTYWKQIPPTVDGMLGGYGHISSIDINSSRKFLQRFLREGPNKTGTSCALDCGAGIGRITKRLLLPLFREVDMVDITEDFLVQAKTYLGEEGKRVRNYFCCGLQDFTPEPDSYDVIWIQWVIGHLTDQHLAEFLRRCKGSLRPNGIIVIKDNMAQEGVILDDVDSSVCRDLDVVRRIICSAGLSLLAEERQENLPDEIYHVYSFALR
B2AR arrestin ag = ADRB2 beta-arrestin recruitment; P07550; HTLA Tango cells, beta-arrestin recruitment, luciferase luminescence, 18 h; Potency, µM (titrated, usually from 46.1 µM), most hits filed as activators; 44,000 tested, under 10 active;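 note: potency is the fitted concentration of half-maximal effect; 0% = DMSO and full agonism = EC100 isoproterenol or metaproterenol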
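Ligand-induced beta-arrestin recruitment to recombinant beta2-AR is measured via a tTA-driven luciferase reporter in Tango cells after 18 hr compound exposure at 37 degrees C. Concentrations span up to 46 microM.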
DRV1 agonist = activates human resolvin D1 receptor GPR32. activation, % at 76.9 µM. 48,000 compounds, 2.5% hits. CHO-K1 GPR32 beta-arrestin PathHunter luminescence, 90 min; zero percent set by DMSO-only wells. O75388;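 active = activation of at least 60% and not above a set upper limit, about 1 call in 100 departs from these limits; inconclusive = activation of 40% to 60%, or above that upper limit; inactive = activation under 40%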; note: 0% is about no effect
Target sequence (O75388 whole entry, looked up): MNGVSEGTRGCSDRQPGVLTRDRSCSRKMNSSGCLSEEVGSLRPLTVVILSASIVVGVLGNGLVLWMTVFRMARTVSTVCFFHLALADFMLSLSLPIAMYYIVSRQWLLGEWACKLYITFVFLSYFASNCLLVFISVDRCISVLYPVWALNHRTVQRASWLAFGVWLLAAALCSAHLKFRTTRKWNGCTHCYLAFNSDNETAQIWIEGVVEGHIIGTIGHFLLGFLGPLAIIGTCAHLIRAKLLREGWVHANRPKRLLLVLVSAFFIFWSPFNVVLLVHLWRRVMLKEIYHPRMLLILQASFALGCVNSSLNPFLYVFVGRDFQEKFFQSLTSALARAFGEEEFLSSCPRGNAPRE
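Beta-arrestin recruitment read-out: luminescence from complemented beta-Gal in CHO-K1 GPR32 PathHunter cells, measured 1 h after detection reagent at ambient temperature following 90 min compound exposure at 37 °C; DMSO served as basal (EC0) control.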
FH mod = Identification of activators of human fumarate hydratase by quantitative high-throughput screening; FH coupled MDH/diaphorase resazurin fluorescence, 15 min; Potency, µM (highest dose often 79.9 µM), without a hit: top-dose activity change, negative = inhibition, usual class: inhibitors; 54,000 compounds, 0.22% hits; note: potency is the fitted concentration of half-maximal effect; % is set by controls: 0 for no effect and ±100 for the full control effect; the screen sought activators but most active calls are inhibition curves; nearly all actives have a fitted effect of over 45% in size
PTAP-TSG101 blk = inhibitors of HIV-1 PTAP binding to human TSG101, validation | Fluorescence polarization, FITC-PTAP peptide/Tsg101, 20 min | Potency, µM (series often up to 115 µM), actives largely listed as inhibitors | 44,000 tested, under 10 active; note: potency is the fitted concentration of half-maximal effect; 0% is about no effect
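Steps: Tsg101 binding domain (10 uM final) in HEPES pH 7.5/NaCl/Tween 20/EDTA/TCEP; add compound; add FITC-PTAP peptide (50 nM final); incubate 20 min r.t.; read polarization.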
Active calls of the source: *; i = inactive; ? = inconclusive; . = not tested or not shown; ! = repeats disagree; [ ] = remark or other dose. Unless noted, calls come from the whole dose curve; as a rule, active = well fitted curve in the direction sought with a large enough effect; inconclusive = small, poorly fitted or top-dose-only effect, or another doubt; inactive = no such curve, though single readings can be large; an effect the other way counts as inactive or inconclusive.

SMILES | GALK inhibitor | NTMT1 inhibitor | B2AR arrestin ag | DRV1 agonist | FH mod | PTAP-TSG101 blk
Clc1cccc(-n2ncc3c(NC4CCCCC4)ncnc32)c1 | 3% | ? | i | 109* | ? | i
CCOc1ccc(CCNc2ncnc3onc(C)c23)cc1OCC | 2% | 9% | i | 64* | -7% | i
O=S(=O)(Nc1ccc(O)c(Sc2nc3ccccc3s2)c1)c1cc(Cl)ccc1Cl | 0% | 13% | i | 13 | 16µM* | i
Cn1cc(C2=C(c3cn(CCCSC(=N)N)c4ccccc34)C(=O)NC2=O)c2ccccc21 | . | 3.2µM* | . | . | -8% | .
CC(=O)N1CCOc2cc(S(=O)(=O)NCc3ccc(F)cc3)c(C)cc21 | 1% | 2% | i | 21 | -5% | i
COc1ccc2nc(NC(=O)Nc3ccccc3)sc2c1 | . | ? | . | 101* | -2%[53.3 µM] | .
COc1cccc(CNC(=O)c2cc3ccc4cccnc4c3[nH]2)c1 | 0% | -3% | i | 12 | -2% | i
CCCCCC(=O)Nc1ccc(NC(=O)c2cc3ccccc3o2)c(OC)c1 | -3% | 5% | i | 121* | 0% | i
CC(O)(C(=O)C1CC1(CO)COC1OC(CO)C(O)C(O)C1O)C1C(O)CC2C3CC=C4CC(O)CC(O)C4(C)C3C(O)CC21C (centres undefined) | . | -8%[12.6 µM] | . | . | 0%[20.6 µM] | .
O=C(Nc1nc2ccc(F)cc2s1)c1nc(S(=O)(=O)Cc2ccccc2)ncc1Cl | 0% | 6% | i | 91* | 4% | i
COc1cccc(CNC(=O)c2nc(Cn3nc(C)c(Br)c3C)no2)c1 | 0% | -15% | i | 6 | 3% | i
NS(=O)(=O)c1ccc(S(=O)(=O)Nc2cccc3c(Cl)c[nH]c23)cc1 | . | 1% | . | . | . | .
C=CC(=O)Nc1cccc(Nc2nc(Nc3ccccc3)ncc2C)c1 | . | 45µM* | . | . | 2% | .
Cc1ccc(CNC(=O)CN(c2ccc(C(C)C)cc2)S(=O)(=O)c2c(C)n[nH]c2C)cc1 | 0% | 17% | i | 83* | -17% | i
CC1(C)Cc2c(sc(NC(=S)NC(=O)c3ccccc3)c2C(=O)O)CO1 | . | 79µM*! | . | . | -4%[53.3 µM] | .
CC(=O)Nc1cccc(NC(=O)Cc2csc(COc3cccc(C)c3)n2)c1 | 6% | -2% | i | 69* | 16% | i
Cc1nc2ccccc2c(=O)n1-c1ccc(NC(=O)C(F)(F)F)cc1 | -3% | 6% | i | 19 | -6% | i
COc1ccc2[nH]cc(CCNC(=O)Nc3ccccc3)c2c1 | -1% | -4% | i | 67* | -6% | i
Cc1cc2c(s1)c1cnn(Cc3ccc(C)c(F)c3)c(=O)c1n2C | . | 79µM* | . | . | . | .
CCCCn1c(=N)n(CCCOc2ccc(F)cc2)c2ccccc21 | 4% | -14% | i | 76* | 11% | i
C[C@@H]1C(=O)OC[C@H]2C(C(=O)O)=C[C@@H]3CC(C)(C)C[C@]312 | . | ? | . | . | 0% | .
Cc1nc(-c2ccc(F)cc2)sc1CCNC(=O)c1ccccc1 | 1% | ? | i | 62* | -4% | i
COc1ccc(OC)c(NC(=O)Cn2ccn(-c3ccc(F)cc3)c(=O)c2=O)c1 | 0% | 89µM* | i | -8 | 1% | i
Cc1cc(C)cc(Oc2ccc(CNC(=O)[C@H](C)N)cc2C)c1 | . | 1% | . | . | . | .
COc1cccc(Cn2c(=O)cc(C)c3c(C)nn(C)c32)c1 | 0% | ? | i | 79* | -6% | i
SMILES | GALK inhibitor | NTMT1 inhibitor | B2AR arrestin ag | DRV1 agonist | FH mod | PTAP-TSG101 blk
CC1=C(C(=O)OC2CCCC2)C(c2ccccc2Cl)CC(=O)N1 (centres undefined) | 2% | ? | i | -21 | -5% | i
Cc1cccc(/C=C/c2onc(C)c2S(=O)(=O)N2CCC(C(=O)N3CCCCC3)CC2)c1 | 1% | 5% | i | -18 | -33% | i
COc1ccc(NC(=O)C2CCN(S(=O)(=O)c3ccc4c(c3)CCCC(=O)N4)CC2)c(OC)c1 | 1% | 6% | i | -6 | -3% | i
COc1ccc(CNC(=O)c2cnn(-c3ccc(F)cc3)c2-n2cccc2)cc1 | -1% | -2% | i | -11 | -27% | i
C[C@@H]1O[C@@H](O[C@H]2[C@H](O)[C@@H](O)[C@H](OC3CCC4(C)C5CCC(C)(C(CO)OC6OC(CO)C(O)C(O)C6O)CC5=CCC4C3(C)C)O[C@@H]2CO)[C@H](O)[C@H](O)[C@H]1O (some centres undefined) | . | -10%[12.6 µM] | . | . | ? | .
CN1C(N)=N[C@](C)(c2cc(NC(=O)c3ccc(F)cn3)ccc2F)CS1(=O)=O | . | -8% | . | . | . | .
C/C=C1\[C@H](O[C@@H]2O[C@H](CO)[C@@H](O)[C@H](O)[C@H]2O)OC=C(C(=O)OCCc2ccc(O)cc2)[C@H]1CC(=O)OCCc1ccc(O)cc1 | . | 9%[12.6 µM] | . | . | -6%[20.6 µM] | .
CCCC12CN3CC(C)(CN(C1)C3c1cn(C)c3ccccc13)C2=O (centres undefined) | -3% | -1% | i | 0 | -13% | i
CC1=C(C(=O)OC2CCCC2)C(c2cccc(Cl)c2Cl)CC(=O)N1 (centres undefined) | -6% | 10% | i | 83* | -14% | i
COCOC1CCC(C(=O)Nc2ccc([S+](=O)([O-])Nc3nccs3)cc2)CC1 (centres undefined) | . | 15% | . | . | . | .
O=S(=O)(Nc1c(F)cccc1F)c1ccc2c(c1)OCCO2 | 2% | 3% | i | -3 | -2% | i
CCOC(=O)c1c(Nc2ccccc2)nnc(-c2ccccc2)c1-c1ccccc1 | 3% | 1% | i | -16 | -21% | i
COc1ccc(-c2nsc(NC(=O)c3ccccc3Br)n2)cc1 | 8% | -3% | i | 20 | -21% | i
O=C(O)Cn1nnc(-c2ccc(OCc3cccc(C(F)(F)F)c3)cc2)n1 | -1% | 7% | i | 0 | -11% | i
N#C/C(=C\c1ccc(O)c(O)c1)C(=O)Nc1ccccc1 | . | . | . | -27 | 14µM* | .
Cc1nnc(Nc2sc3c(c2-c2nc4ccccc4s2)CCNC3)o1 | . | -15% | . | . | . | .
COc1cc2nc(C3CC3)nc(N3CCN(c4ccccc4OC)CC3)c2cc1OC | . | ? | . | . | -7% | .
CCOC(=O)N1CCc2c(sc(NCc3ccc(OC)c(OC)c3OC)c2C(=O)Nc2ccc(OC)cc2OC)C1 | 1% | 20% | i | 86* | -15% | i
Cc1cc(C)c(NC(=O)c2sc3nc(C)cc(C)c3c2N)c(C)c1 | ? | 13% | i | 38 | -1% | i
C=C(C)C1CCC2(C(=O)OC3OC(COC4OC(CO)C(O)C(O)C4O)C(OC4OC(C)C(O)C(O)C4O)C(O)C3O)CCC3(C(=O)O)C(CCC4C5(C)CCC(=O)C(C)(C)C5CCC43C)C12 (centres undefined) | . | 8%[12.6 µM] | . | . | 8%[20.6 µM] | .
O=C(Cc1ccc(F)cc1)NCCc1csc(-c2cccc(F)c2)n1 | 2% | 9% | i | 103* | -1% | i
Cc1ccc(C2NC(=O)c3n[nH]c(-c4cccs4)c32)cc1 (centres undefined) | 7% | -19% | i | 120* | -7% | i
